In PubChem BioAssay (EPA / NIEHS):
Inconclusive results are not listed. Activity calls are given as the source filed them. Rule for the calls: active = hit-call score of the fitted dose curve at least 0.9, where 1 is the maximum; inconclusive = response in the unintended direction; inactive = score below 0.9.

Each compound was assayed against bovine Estrogen Receptor (ER), ESR1 (gene 407238) (UniProt P49884) (assay: NVS_NR_bER: NovaScreen (NVS) Nuclear Receptor Binding Assay for bovine Estrogen Receptor (ER) (AID 2283345);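 note: actives lower the bound radioligand count which means they displace the ER ligand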).
Protocol: NVS_NR_bER is a biochemical, single-readout assay that uses extracted gene-proteins from Bovine uterine membranes in a tissue-based cell-free assay. Measurements were taken 18 hours after chemical dosing in a 96-well plate.NVS_NR_bER is one of one assay component(s) measured or calculated from the NVS_NR_bER assay. It is designed to make measurements of radioligand binding, a form of binding reporter, as detected with scintillation counting signals by Lysate-based radiodetection technology.Data from the assay component NVS_NR_bER was analyzed into 1 assay endpoint. This assay endpoint, NVS_NR_bER, was analyzed in the positive analysis fitting direction relative to DMSO as the negative control and baseline of activity. Using a type of binding reporter, loss-of-signal activity can be used to understand changes in the binding as they relate to the gene ESR1. Furthermore, this assay endpoint can be referred to as a primary readout, because the performed assay has only produced 1 assay endpoint. To generalize the intended target to other relatable targets, this assay endpoint is annotated to the nuclear receptor intended target family, where the subfamily is steroidal.
Binding assays used specific radioligands (tritiated, iodinated) with non-radioactive competitive displacement ligands in agonist or antagonist protocols (as indicated) and various reference compounds and inhibitors to titrate specific binding to receptors and transporters. Most enzyme assays (CYPs, kinases, phosphatases, proteases, HDACs) used recombinant protein and specific substrates (fluorescence mostly, some colorimetric and radioactive) and inhibitors, followed by a biochemical separation of substrate and product. All assays for the biochemical HTS were initially run in duplicate at a single concentration (10 uM for CYP450 assays and 25 uM for all others). […] Each assay was run with positive and negative controls, and concurrent controls on every plate. The follow-up (secondary) screen tested active chemical-pairs in concentration series, as well as a few additional assays not tested in the primary screen, some selected negative inactives, and several cases re-run in the concentration series for confirmatory purposes.

bovine Estrogen Receptor (ER), ESR1 (gene 407238), sequence (P49884 whole entry, looked up): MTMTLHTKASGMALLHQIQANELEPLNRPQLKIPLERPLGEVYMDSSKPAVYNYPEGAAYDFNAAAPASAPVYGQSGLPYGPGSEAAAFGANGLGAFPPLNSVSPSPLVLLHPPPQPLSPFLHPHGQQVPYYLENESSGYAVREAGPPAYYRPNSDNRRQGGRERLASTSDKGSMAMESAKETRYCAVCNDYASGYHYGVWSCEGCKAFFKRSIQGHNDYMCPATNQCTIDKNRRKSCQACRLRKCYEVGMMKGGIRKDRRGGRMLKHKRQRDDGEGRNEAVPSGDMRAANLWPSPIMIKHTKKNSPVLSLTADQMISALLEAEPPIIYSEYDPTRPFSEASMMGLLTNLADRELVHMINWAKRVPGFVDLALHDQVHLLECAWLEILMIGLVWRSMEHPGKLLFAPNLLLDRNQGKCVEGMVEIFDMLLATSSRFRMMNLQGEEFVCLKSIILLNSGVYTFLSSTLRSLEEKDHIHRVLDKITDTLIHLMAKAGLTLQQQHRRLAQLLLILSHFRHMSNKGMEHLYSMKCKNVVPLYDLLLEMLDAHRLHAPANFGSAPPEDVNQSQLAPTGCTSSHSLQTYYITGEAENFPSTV

SMILES	outcome	AC50
COc1ccc(S(=O)(=O)N2C(=O)[C@@](c3ccccc3OC)(N3C[C@H](O)C[C@H]3C(=O)N(C)C)c3cc(Cl)ccc32)c(OC)c1	inactive	
COc1cc(-c2nc(NC(=O)c3cc4cc(C)cc(C)c4n3CC(=O)O)sc2CCC2CCCCC2)c(OC)cc1Cl	inactive	
CC(C)c1ccc(C(=O)N=C(N)N)cc1S(C)(=O)=O	inactive	
Oc1ccc2ccccc2c1N=Nc1ccccc1	inactive	
CCCCCCCCCCCCCCCCCC(=O)O	inactive	
CN[C@H]1CC[C@@H](c2ccc(Cl)c(Cl)c2)c2ccc(S(N)(=O)=O)cc21	inactive	
CCCCCCC(=O)OCC	inactive	
Cc1cccc(Nc2cc(Cl)nc(SCC(=O)O)n2)c1C	inactive	
Cc1nc(-c2ccc3c(c2)CCN(CCC2CCC(NC(=O)/C=C/c4ccc(F)cc4)CC2)CC3)no1 (stereo unspecified)	inactive	
Nc1ccccc1N	inactive	
O=C(O)Cc1ccccc1Nc1c(Cl)cccc1Cl	inactive	
CCCc1cc(=O)[nH]c(=S)[nH]1		25 µM (active)
CCCCCCCC=O	inactive	
COc1ccc2c(c1)c(CC(=O)O)c(C)n2C(=O)c1ccc(Cl)cc1	inactive	
CNCc1cc(F)ccc1Oc1ccc(Cl)c(Cl)c1	inactive	
CCc1c(C(=O)NN2CCCCC2)nn(-c2ccc(Cl)cc2Cl)c1-c1ccc(Br)cc1	inactive	
COc1cc(C=O)ccc1O	inactive	
Cc1ccc(Cl)cc1	inactive	
CN1CCN(Cc2cc(-c3ccc4[nH]c(=O)oc4c3)co2)[C@@H](c2ccc(F)cc2)C1	inactive	
COC(=O)c1ccc(O)cc1	inactive	
CCCCC(CC)COC(=O)CC(C(=O)OCC(CC)CCCC)S(=O)(=O)O (stereo unspecified)	inactive	
